PD-1 reverse act = activators reversing PD-1 mediated T-cell inhibition | primary human CD4 T cells, PD-L1 beads, CellTiter-Glo 96 h | AID 2316 | 29,000 tested, under 10 active | activation, % (concentration not given with the values); call rule not given here
NOMO-1 viab = STK33 inhibitor candidate reducing NOMO-1 cell viability | NOMO-1 AML viability, CellTiter-Glo luminescence, 72 h | inhibition, % (test concentration not listed) | 37,000 tested, 7.5% active | AID 2330; in the data active = inhibition above about 80%; inconclusive = no clear call, values can overlap the other calls
Shh pathway inh = Sonic Hedgehog pathway inhibition; Shh-LIGHT2 Gli-luciferase reporter, 30 h; inhibition, % (test concentration not listed); 22,000 tested, 2.1% active;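 active = mean inhibition across valid replicates above about 65%, limit read from the data; inconclusive = mean under the limit, yet half or more replicates past it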;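 note: pathway switched on by Shh-conditioned medium diluted 1 in 25 in low serum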
Each line names hits and unclear results; the compound was inactive in the other large screens. Only some compounds are listed: those with a hit (about 7.7% of all), similar ones and a draw of the others.

Cc1nc2ccccc2nc1OCC(=O)c1ccc(Cl)cc1	none (no result: PD-1 reverse act, Shh pathway inh)
C[C@H]1CN([C@@H](C)CO)C(=O)c2cccc(NC(=O)NC3CCCCC3)c2O[C@H]1CN(C)Cc1ccc(C(=O)O)cc1	none
COc1ccc2c(c1)C(C)(CC#N)C(=O)N2C (configuration not stated)	none
C=CC(C)(C)c1c2c(c(O)c3c(=O)c4ccc(O)c(O)c4oc13)C=CC(C)(C)O2	NOMO-1 viab 107, Shh pathway inh 93 (no result: PD-1 reverse act)
C[C@@H]1CN([C@H](C)CO)C(=O)c2cccc(NC(=O)C3CCCCC3)c2O[C@H]1CN(C)Cc1ccc(C(F)(F)F)cc1	NOMO-1 viab 103.7
Nc1ncnc(Sc2nc3ccccc3s2)c1[N+](=O)[O-]	NOMO-1 viab 114 (no result: Shh pathway inh)
COc1ccc(NC(=O)Nc2ccc3c(c2)C(=O)N([C@H](C)CO)C[C@H](C)[C@H](CN(C)Cc2ccc(C(F)(F)F)cc2)OCCCC[C@@H](C)O3)cc1	NOMO-1 viab 122
C[C@@H]1CCCCO[C@H](CN(C)Cc2ccc(C(F)(F)F)cc2)[C@@H](C)CN([C@H](C)CO)C(=O)c2cc(NC(=O)Nc3ccc(C(F)(F)F)cc3)ccc2O1	NOMO-1 viab 113
COc1ccc2cc(C3CC(c4ccc(OC)c(OC)c4)=NN3C(=O)c3ccco3)c(Cl)nc2c1 (configuration not stated)	none
C[C@@H]1CN([C@H](C)CO)C(=O)c2cc(NS(=O)(=O)c3ccc(Cl)cc3)ccc2O[C@H]1CN(C)Cc1ccccc1	none
O=c1[nH]cnc2c1cnn2Cc1ccc(Cl)cc1	none (no result: PD-1 reverse act, Shh pathway inh)
C[C@H]1CN([C@@H](C)CO)C(=O)Cc2cc(NC(=O)Nc3ccc(C(F)(F)F)cc3)ccc2O[C@@H]1CN(C)Cc1ccc(Oc2ccccc2)cc1	none (no result: PD-1 reverse act)
O=C1CSCC(=O)N1c1cccnc1	none
CCOC(=O)CSc1n[nH]c(CN2c3ccccc3Sc3ccccc32)n1	NOMO-1 viab 116.7, Shh pathway inh inconclusive
CCCC1=CC(=O)C(O)C1O (configuration not stated)	none
COc1cc(-c2nc3ccccc3s2)cc(Br)c1OCC(=O)O	none (no result: Shh pathway inh)
C[C@@H]1CN([C@@H](C)CO)C(=O)Cc2cc(NC(=O)Nc3ccc(C(F)(F)F)cc3)ccc2O[C@@H]1CN(C)S(=O)(=O)c1cn(C)cn1	NOMO-1 viab 112, Shh pathway inh inconclusive
NC(=O)NC1C(=O)c2ccccc2OC1c1ccccc1 (configuration not stated)	NOMO-1 viab 114
COC(=O)C(C(CO)Cc1ccc(O)c(OC)c1)C(O)c1ccc(O)c(OC)c1 (configuration not stated)	NOMO-1 viab 108
C[C@@H]1CN([C@H](C)CO)C(=O)c2cc(NC(=O)Nc3cccc4ccccc34)ccc2O[C@H]1CN(C)Cc1ccc(Cl)c(Cl)c1	NOMO-1 viab 112 (no result: Shh pathway inh)
CCC(Sc1nnc(-c2ccc([N+](=O)[O-])cc2)n1C)C(=O)Nc1ccc(Br)cc1 (configuration not stated)	none (no result: Shh pathway inh)
C[C@@H]1CN([C@@H](C)CO)C(=O)c2cc(NC(=O)Nc3ccc(F)cc3)ccc2O[C@@H]1CN(C)Cc1ccc(C(F)(F)F)cc1	NOMO-1 viab 105 (no result: Shh pathway inh)
CC(C)NC(=O)N(C)C[C@H]1Oc2c(NC(=O)Nc3ccc(C(F)(F)F)cc3)cccc2C(=O)N([C@H](C)CO)C[C@H]1C	NOMO-1 viab 114.7
Cc1cc(C)cc(NC(=O)CN(c2cc([N+](=O)[O-])ccc2C)S(C)(=O)=O)c1	none (no result: Shh pathway inh)
O=C(Oc1ccc(-c2ccccc2)cc1)c1cccs1	none
CN1CCc2cccc3c2[C@H]1Cc1ccc(O)c(O)c1-3	NOMO-1 viab 113 (no result: PD-1 reverse act)
C[C@@H]1O[C@@H](OC[C@H]2O[C@@H](Oc3ccc(O)cc3)[C@H](O)[C@@H](OC(=O)c3ccc(O)cc3)[C@@H]2O)[C@H](O)[C@H](O)[C@H]1O	none
C[C@@H]1CN([C@@H](C)CO)C(=O)c2cc(NC(=O)Nc3ccc(F)cc3)ccc2O[C@H]1CN(C)Cc1ccccc1	none (no result: Shh pathway inh)
C[C@@H]1CN([C@H](C)CO)C(=O)c2cc(NS(=O)(=O)c3ccc(Cl)cc3)ccc2O[C@@H]1CN(C)Cc1ccccc1	NOMO-1 viab 87
COc1cc(/C=C/C=O)cc(OC)c1OC	none
Cc1ccc(S(=O)(=O)Nc2ccc3c(c2)C(=O)N([C@H](C)CO)C[C@H](C)[C@H](CN(C)Cc2ccc(-c4ccccc4)cc2)O3)cc1	none
COc1cc(Cl)c(C)cc1NC(=O)CSC1=C(C#N)C(c2ccccc2F)CC(=O)N1 (configuration not stated)	none (no result: Shh pathway inh)
C[C@@H]1CN([C@@H](C)CO)C(=O)c2cccc(NC(=O)Nc3ccc(C(F)(F)F)cc3)c2O[C@@H]1CN(C)C(=O)Nc1ccc(F)cc1	none
O=C(Nc1sc2c(c1C(=O)NCc1cccnc1)CCCCC2)c1ccccc1	none (no result: Shh pathway inh)
COC(=O)c1ccc(NC(=O)CSC(=S)N2CCOCC2)cc1	Shh pathway inh 68
COc1ccc(-c2nnc(SCC(=O)Nc3cccc(SC)c3)o2)cc1	none (no result: Shh pathway inh)
COc1ccc(S(=O)(=O)Nc2ccc3c(c2)CC(=O)N([C@H](C)CO)C[C@@H](C)[C@@H](CN(C)Cc2ccc(C(F)(F)F)cc2)O3)cc1	NOMO-1 viab 119
COc1ccc(C2CC(=O)c3c(O)cc(O[C@@H]4O[C@H](CO[C@@H]5O[C@@H](C)[C@H](O)[C@@H](O)[C@H]5O)[C@@H](O)[C@H](O)[C@H]4O)cc3O2)cc1 (some centres not stated)	none
C[C@H]1CN([C@@H](C)CO)C(=O)c2cccc(NC(=O)Nc3ccccc3)c2O[C@@H]1CN(C)Cc1ccccc1	none (no result: PD-1 reverse act)
Cc1ccc(S(=O)(=O)Nc2ccc3c(c2)CC(=O)N([C@H](C)CO)C[C@@H](C)[C@@H](CN(C)Cc2ccc(-c4ccccc4)cc2)O3)cc1	none
COC(=O)CSc1nnc(-c2sc3ccccc3c2Cl)n1-c1ccccc1	none (no result: Shh pathway inh)
CS(=O)(=O)N(CC(=O)Nc1cccc([N+](=O)[O-])c1)c1ccc2c3c(cccc13)CC2	none (no result: Shh pathway inh)
Cc1cc(Cl)ccc1OCC(=O)Nc1cccc(NC(=O)c2ccccc2C)c1	none (no result: Shh pathway inh)
Cc1nccn1CC(O)COc1ccccc1Br (configuration not stated)	none (no result: Shh pathway inh)
C[C@@H]1CN([C@@H](C)CO)C(=O)c2cc(NC(=O)Nc3ccc(F)cc3)ccc2O[C@H]1CN(C)Cc1ccc(-c2ccccc2)cc1	NOMO-1 viab 128 (no result: PD-1 reverse act)
CCc1ccc(N2NC(=O)C(=C(C)C)C2=O)cc1	none

Assay outcomes as filed in PubChem.
